Bioassay records as filed in PubChem.
Sa ugtP lethal – compounds lethal to S. aureus RN4220 ugtP deletion mutant | OD600 growth, 16 h | growth inhibition, % (no concentration beside the values) | actives 0.54% (n = 330,000) | AID 1259309; in the data active means growth inhibition above about 68%
DUSP3 inh – inhibitors of human VHR1 phosphatase (DUSP3) | actives 0.52% (n = 290,000) | recombinant VHR phosphatase, pNPP absorbance | inhibition, % at 13.3 µM | AID 1654; in the data active means inhibition above about 50%
Target sequence (P51452 whole entry, looked up): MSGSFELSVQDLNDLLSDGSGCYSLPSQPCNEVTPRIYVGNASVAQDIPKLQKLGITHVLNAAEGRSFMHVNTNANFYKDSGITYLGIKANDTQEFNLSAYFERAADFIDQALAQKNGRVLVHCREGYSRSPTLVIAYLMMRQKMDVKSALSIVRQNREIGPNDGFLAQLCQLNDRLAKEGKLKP
Sa RN4220 lethal – S. aureus RN4220 growth inhibition | actives 0.33% (n = 330,000) | OD600, 16 h | inhibition, % (no concentration beside the values); in the data active means inhibition above about 85%
PrPC TRFRET – reduces human prion protein on the cell surface | AID 720596 | inhibition, % at 13.8 µM | P04156 | actives 0.43% (n = 370,000) | cell surface PrPC, TR-FRET read-out; in the data active means inhibition above about 24%
PfHsp40 rescue – restores yeast growth despite PfHsp40 toxicity; growth rescue, % at 12.5 µM; actives 0.68% (n = 340,000); S. cerevisiae expressing PfHsp40, growth rescue, ATP luminescence; in the data active means growth rescue above about 28%, passing the limit was not always enough; inconclusive means no clear call, values can overlap the other calls;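 further: yeast W303a lacking pdr1 and pdr3 grown in galactose medium; growth measured after three days at 30 °C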
Of the large screens only hits and unclear results are named; the others gave an inactive call; ! = not active in a repeat. An excerpt weighted towards active compounds, which were near 1.8% of everything screened.

COc1ccc(-c2ccc(/C=C3/C(=N)N4C(C)=CSC4=NC3=O)o2)c([N+](=O)[O-])c1	Sa ugtP lethal 98
NC(CSc1nc(-c2ccccc2)c(-c2ccccc2)o1)=NO	none (no result: DUSP3 inh, PrPC TRFRET, PfHsp40 rescue)
COc1cc2cccc(OC)c(=O)c2c(OC)c1OC	none
CC(C)C=NNc1nc(-c2ccc(Br)cc2)cs1	none (no result: DUSP3 inh, PrPC TRFRET, PfHsp40 rescue)
CSc1ncc(Cl)c(C(=O)NCc2cccnc2)n1	DUSP3 inh 52
CC(O)=C(C#N)c1nc2ccccc2[nH]1	none (no result: DUSP3 inh, PrPC TRFRET, PfHsp40 rescue)
COc1cc(NC(=O)C2CC(c3c(F)cccc3Cl)=NO2)c(OC)cc1Cl (stereo not given)	none
Cc1cccc(C)c1N=Nc1c(C)cc(O)cc1C	PfHsp40 rescue 782
CC(=O)c1ccc(N2CCN(C(=O)c3ccc4c(=O)[nH]c5c(C(=O)NC6CCCC6)sc(=S)n5c4c3)CC2)cc1	none (no result: Sa ugtP lethal, DUSP3 inh, Sa RN4220 lethal, PfHsp40 rescue)
CCC(CC)CN1C(Nc2ccccc2)=NCC1CC(C)C (stereo not given)	none (no result: DUSP3 inh, PrPC TRFRET, PfHsp40 rescue)
Cc1nc(-c2ccc(S(=O)(=O)Nc3cccc(S(N)(=O)=O)c3)s2)cs1	none
Cc1cc2oc(=O)cc(-c3cc4ccccc4o3)c2cc1O	none
Cc1ccc(C)c(C2NC(=O)c3ccccc3N2)c1 (stereo not given)	none (no result: Sa ugtP lethal, Sa RN4220 lethal)
O=C1CC(N2CCCCCC2)C(=O)N1c1ccc2c(c1)OCO2 (stereo not given)	PfHsp40 rescue 78
COC(=O)[C@@]12CCCCN1C(c1ccc(SC3CCCCC3)cc1)C1C(=O)N(C)C(=O)C12 (stereo not given in full)	none (no result: DUSP3 inh, PrPC TRFRET, PfHsp40 rescue)
O=C(Nc1ccc(Cl)c(Cl)c1)OCc1cccnc1	Sa ugtP lethal 100, Sa RN4220 lethal 100
CC1(C)[C@@H](O)CC[C@]2(C)[C@H]3C(=O)C=C4[C@@H]5C[C@@](C)(C(=O)O)CC[C@]5(C)CC[C@@]4(C)[C@]3(C)CC[C@@H]12	none (no result: Sa ugtP lethal, Sa RN4220 lethal)
Oc1cccc(C=NN2CCCCC2)c1O	none (no result: DUSP3 inh, PrPC TRFRET, PfHsp40 rescue)
O=C(Cn1nc(-c2ccc(Cl)cc2)ccc1=O)NCC1COCCO1 (stereo not given)	DUSP3 inh 52
COc1cc2c(ccc3c4cc(OC)c(OC)cc4c[n+](C)c23)cc1O	PfHsp40 rescue 127 (no result: Sa ugtP lethal, DUSP3 inh, Sa RN4220 lethal)
COCCC(=O)N1CCC(Oc2ccc(C(=O)N3CCCCCC3)cc2)CC1	none
CC(=NNC(=S)N1CCN(c2ccccn2)CC1)c1nccs1	PfHsp40 rescue 108 (no result: Sa ugtP lethal, DUSP3 inh, Sa RN4220 lethal, PrPC TRFRET)
CCCCNc1c(-c2ccc(OC)c(SC(C)CC)c2)nc2cnccn12 (stereo not given)	none (no result: Sa ugtP lethal, DUSP3 inh, Sa RN4220 lethal)
COC(=O)c1ccc(OCC2NCCc3cc(OC)c(OC)cc32)cc1 (stereo not given)	DUSP3 inh 56 (no result: PrPC TRFRET)
CCN(C(=O)c1cnc2scc(C)n2c1=O)c1ccccc1C	PfHsp40 rescue 40
CC(C)Oc1cccc(C(=O)NC(=S)Nc2ccc(N3CCN(C)CC3)cc2)c1	Sa ugtP lethal 98
COC(=O)c1c(-c2ccc(OC)cc2)sc2ccc(OC)cc12	Sa ugtP lethal 91 (no result: DUSP3 inh)
CCCC1COC(Cn2cncn2)(c2ccc(Cl)cc2Cl)O1 (stereo not given)	PfHsp40 rescue 134
O=C(O)c1cccc2nc3ccccc3nc12	PfHsp40 rescue 48
CC(=NNC(=O)CNC(=O)c1ccco1)c1ccc(Br)cc1	none (no result: DUSP3 inh, PrPC TRFRET, PfHsp40 rescue)
CC1CN(CCc2ccccc2)C(C)CC1=NO (stereo not given)	none (no result: DUSP3 inh, PrPC TRFRET, PfHsp40 rescue)
Cc1ccc(N/C(N)=N/c2nc(CSc3nnc(N)s3)cc(=O)[nH]2)cc1	DUSP3 inh 53
COc1nc(NCCc2ccc(OC)c(OC)c2)nc(OC)n1	none
C/C=C/C=NNC(=O)CN(c1ccc(Br)cc1)S(=O)(=O)c1ccccc1	none (no result: DUSP3 inh, PrPC TRFRET, PfHsp40 rescue)
O=C(C[n+]1cc(-c2ccc(Cl)c(Cl)c2)n2c1CCC2)N1c2ccccc2Sc2ccccc21	Sa ugtP lethal 101, Sa RN4220 lethal 100
CCCOC(=O)C(=CC=Cc1ccco1)NC(=O)c1ccccc1	none (no result: DUSP3 inh, PrPC TRFRET, PfHsp40 rescue)
O=C1C=CC(=O)N1c1ccc2c(c1)Cc1cc(F)ccc1-2	none (no result: DUSP3 inh)
Cc1cccc(C)c1C(=O)NC(Cc1ccccc1)C(=O)O (stereo not given)	none (no result: DUSP3 inh, PrPC TRFRET, PfHsp40 rescue)
O=[N+]([O-])c1cccc(/C=N/N=C\c2ccccc2)c1	DUSP3 inh 60 (no result: Sa ugtP lethal, Sa RN4220 lethal)
N#CC(=NNc1ccc(F)cc1)C(=N)N1CCCCC1	none (no result: DUSP3 inh, PrPC TRFRET, PfHsp40 rescue)
Cc1[nH]c2ccc(C(=O)NCCCN3CCCCC3)cc2c1C	DUSP3 inh 57
O=C(NN=Cc1cccc(O)c1)c1ccc(COc2cccc3cccnc23)cc1	none (no result: DUSP3 inh, PrPC TRFRET, PfHsp40 rescue)
CC(C)(c1cc(Br)c(O)c(Br)c1)c1cc(Br)c(O)c(Br)c1	PfHsp40 rescue 330.7 (no result: Sa ugtP lethal, DUSP3 inh, Sa RN4220 lethal)
Cc1ccc(OCC(=O)OCCN2C(=O)c3ccccc3C2=O)cc1C	none (no result: Sa ugtP lethal, Sa RN4220 lethal)
CCc1ccc(OCC(=O)c2c(O)c3ccccc3oc2=O)cc1	none
CCCCCCSc1ccc(-c2nc3cnccn3c2NCCCC)cc1	PfHsp40 rescue 36.6 (no result: Sa ugtP lethal, DUSP3 inh, Sa RN4220 lethal)
O=C(NN=Cc1ccc(N2CCCC2)c([N+](=O)[O-])c1)c1cccnc1	none (no result: DUSP3 inh, PrPC TRFRET, PfHsp40 rescue)
C#CCN(C(=O)c1ccc(OC2CCN(C(=O)CCOC)CC2)cc1)C1CCCCC1	DUSP3 inh 53
O=C(NCc1nc(-c2ccc(C(F)(F)F)cc2)no1)Nc1cc(Cl)cc(Cl)c1	Sa ugtP lethal 99.5, Sa RN4220 lethal 100.5
Cc1ccc(Oc2cc([N+](=O)[O-])cc3c2C(=O)Nc2ccccc2O3)cc1	Sa ugtP lethal 91.1, Sa RN4220 lethal 96.9
CCOC(=O)c1sc2nc(CC(=O)OC)nc(NCCN(CC)CC)c2c1C	PfHsp40 rescue 74
CCOC(=O)C1C2COc3cc(OC)ccc3C2N2C(=O)N(c3ccc(OC)cc3)C(=O)[C@@]12C (stereo not given in full)	none (no result: DUSP3 inh, PrPC TRFRET, PfHsp40 rescue)
CCc1nonc1NC(=O)c1oc2ccc(C)cc2c1C	none
Cc1cc(C)cc(OC(=O)CCN2C(=O)c3ccccc3C2=O)c1	Sa ugtP lethal 84
CC(=O)O[C@H]1C[C@@H]2OC3C=C(C)CCC3(C)[C@@]1(C)[C@@]21CO1 (stereo not given in full)	PrPC TRFRET 88 (no result: Sa ugtP lethal, DUSP3 inh, Sa RN4220 lethal, PfHsp40 rescue)
Brc1ccc(-c2csc(NNC3=NCCCCC3)n2)cc1	none
O=C(Nc1cccnc1)OCc1ccccc1	PfHsp40 rescue inconclusive
COC(=O)c1scc(C)c1NN=C(C)c1ccc(F)cc1	none (no result: DUSP3 inh, PrPC TRFRET, PfHsp40 rescue)
C=C1C(=O)[C@]23C[C@H]1CCC2[C@@]1(C)C(C[C@@H]3O)[C@](C)(C(=O)OC)CC[C@@H]1OC(C)=O (stereo not given in full)	PrPC TRFRET 68 (no result: Sa ugtP lethal, DUSP3 inh, Sa RN4220 lethal, PfHsp40 rescue)
COc1ccccc1Oc1ccnc2cc(Cl)ccc12	DUSP3 inh 57.6
CCOC(=O)c1sc(N2C(=O)C(O)=C(C(=O)c3ccc(C)o3)C2c2ccc(OC)c(OC)c2)nc1C (stereo not given)	PfHsp40 rescue 42
Cc1ccc(Nc2nc(-c3c(C)nc4ccccn34)cs2)cc1	PrPC TRFRET 39
C#Cc1ccc(C2C=C(C(=O)N3CCN(Cc4ccc5c(c4)OCO5)CC3)OC(OCc3ccc(CO)cc3)C2)cc1 (stereo not given)	none (no result: DUSP3 inh, PrPC TRFRET, PfHsp40 rescue)
C#Cc1ccc(C2C=C(C(=O)Nc3ccccc3)OC(OCc3ccc(CO)cc3)C2)cc1 (stereo not given)	none (no result: DUSP3 inh, PrPC TRFRET, PfHsp40 rescue)
O=C(NN=Cc1ccc([N+](=O)[O-])o1)c1cc(-c2cccc(Br)c2)nc2ccccc12	Sa ugtP lethal 100, Sa RN4220 lethal 115 (no result: DUSP3 inh, PrPC TRFRET, PfHsp40 rescue)
O=C(Nn1c(SCc2ccc(F)cc2)nc2ccsc2c1=O)c1ccccc1	Sa RN4220 lethal 83
O=C1[C@@H]2[C@H](C(=O)N1O)[C@H]1C=C[C@@H]2C1	PfHsp40 rescue 33.9
